# Source: PubChem BioAssay AID588778 (Southern Research Institute, 2011)
# Among all 10,000 compounds or so, fewer than 10 were called active. How the calls were made is not given here. Only a sample is shown.
# Assay: Vibrio cholerae motility inhibitors, OD read-out (AID 588778)
# Conditions: stronger effect = higher value
# [1] = measured here: bacterial viability at 10 ug/mL
SMILES,inhibition (concentration not given here),inhibition [1]
Cc1c(NC(=O)c2nn3c(C(F)(F)F)c4c(nc3c2Cl)-c2ccccc2CC4)c(=O)n(-c2ccccc2)n1C,-11.3% (inactive),-0.51%
S=C1NC(C23CC4CC(CC(C4)C2)C3)=CC(c2ccc(Cl)cc2)N1 (stereo not drawn),-6.78% (inactive),-4.13%
CC(C)CC(C(=O)Oc1ccc2c3c(c(=O)oc2c1)CCC3)N1C(=O)c2ccccc2C1=O (stereo not drawn),6.55% (inactive),-2.25%
CCC(=O)OCC12COC3c4ccccc4OC(C)(CC1C)C3C2C (stereo not drawn),-16.5% (inactive),-10.6%
CCOC(=O)c1ccc(NC(=O)COc2ccc3oc(=O)cc(C)c3c2)cc1,-17.2% (inactive),-0.82%
Cc1ccccc1C(=O)N1CCN(c2nc(N3CCCC3)nc(N3CCCC3)n2)CC1,-0.47% (inactive),0.25%
O=C(Cc1c(F)cccc1Cl)NCc1ccc2c(c1)OCO2,40% (inactive),7.78%
O=C(CSc1nnnn1-c1ccccc1)c1cc2ccccc2oc1=O,3.97% (inactive),-4.29%
COCCSc1nnc(NC(=O)Cc2c(F)cccc2Cl)s1,-2.92% (inactive),-1.31%
O=C(NC(=O)c1ccccc1)Nc1ccc(Br)cc1,-16.2% (inactive),-9.72%
COc1c(C)cc(Br)cc1C(=O)NC(=S)Nc1nc(C)cc(C)n1,-16.1% (inactive),-11.8%
CCCCC(=O)Nc1ccc(NC(=O)C(Cl)(Cl)Cl)cc1OC,3.09% (inactive),-3.52%
O=C(CCOc1ccccc1)Nc1ccc(Br)cc1,-9.09% (inactive),-6.95%
O=C(NCc1ccc(-c2nc3ccccc3s2)cc1)c1ccc(Br)o1,1.75% (inactive),9.78%
Cc1ccc(S(=O)(=O)Nc2cc(Sc3nnnn3-c3ccccc3)c(O)c3ccccc23)cc1,15.9% (inactive),1.17%
COC(=O)C1=C(C)NC(C)=C(C(=O)OC)C1c1sccc1C,20.1% (inactive),-0.13%
CC(=O)CSc1nnc(-c2cccnc2)o1,-0.39% (inactive),0.24%
O=C(O)C(Cc1ccccc1)N1C(=O)/C(=C/c2ccc([N+](=O)[O-])cc2)SC1=S (stereo not drawn),8.42% (inactive),1.4%
CCOC(=O)c1c(NC(=O)Nc2ccccc2C)sc2c1CC(C)(C)OC2,9.16% (inactive),24.8%
COc1ccc(OC)c(C(=O)CCC(=O)Nc2cccc(C(F)(F)F)c2)c1,-4.82% (inactive),3.82%
CCOC(=O)C1(NC(=S)N(CC)CC)Sc2cc(C)ccc2NC1=O (stereo not drawn),12.1% (inactive),13.5%
CCN(CC)c1ccc(CNC(C)C(O)c2ccccc2)cc1 (stereo not drawn),19.9% (inactive),5.6%
c1ccc2nc3c(nc2c1)CCc1nonc1-3,0.045% (inactive),-1.06%
CCOC(=O)c1ccc(CNC(=O)CCC(=O)O)cc1,2.35% (inactive),-10.3%
O=C(CCC(=O)Nc1ccccc1Cl)NNC(=O)Nc1ccc(F)cc1F,-13.9% (inactive),-8.28%
O=C(c1c(F)cccc1F)N1CCN(C(c2ccccc2)c2ccccc2)CC1,11.9% (inactive),-2.62%
O=C(NC(=S)NNC(=O)c1cnccn1)c1ccc(F)cc1,17.5% (inactive),4.07%

SMILES,inhibition (concentration not given here),inhibition [1]
CCSc1nnc(NC(=O)c2ccc(Br)s2)s1,-21.3% (inactive),-10.2%
O=C(O)CCc1ccc(-c2cccs2)n1-c1cc(Cl)ccc1Cl,5.81% (inactive),-0.02%
CCc1ccccc1OCCCCn1c2ccccc2c2ccccc21,-30.3% (inactive),-15.4%
COCCSc1ccccc1C(=O)NCc1ccc(S(N)(=O)=O)cc1,4.8% (inactive),5.23%
CCCC(=O)N1CCN(c2ccc(NC(=O)COc3ccc(C)c(C)c3)cc2Cl)CC1,10.7% (inactive),4.97%
O=C(Nc1nnc(C(F)(F)F)s1)C(Sc1ccccc1)c1ccccc1 (stereo not drawn),-9.96% (inactive),-4.95%
O=C(Cc1ccccc1Cl)c1ccc(O)c(O)c1O,12.7% (inactive),2.63%
COc1cc(OC)c(NC(=O)c2csc3ccccc23)cc1Cl,4.43% (inactive),1.11%
COC(C(=O)Nc1cc([N+](=O)[O-])ccc1C)c1ccccc1 (stereo not drawn),3.61% (inactive),-3.16%
O=C(OCc1ccccc1F)c1ccc([N+](=O)[O-])cc1Cl,45.5% (inactive),18.5%
Cn1ncc(C#N)c1NC(=O)C1CC(c2c(F)cccc2Cl)=NO1 (stereo not drawn),15.8% (inactive),10.8%
Cn1nc([N+](=O)[O-])nc1Sc1nnc(-c2cccnc2)o1,44.4% (inactive),15.6%
COc1cc2c(NCc3ccccc3)cc(O)c(CC(=O)Nc3ccc(Cl)cc3)c2cc1OC,8.57% (inactive),1.46%
Cc1ccc(-c2c(C(=O)NNC(=S)NCC3CCCO3)csc2C)cc1 (stereo not drawn),17.3% (inactive),-2.95%
Cc1ccccc1NC(=S)NC1CCCC1,-3.76% (inactive),-1.53%
O=C(CSc1nc2ccccc2s1)NNC(=S)Nc1ccc(F)c(Cl)c1,47.6% (inactive),18.2%
Cc1ccc2c(c1)C(=O)C(=O)N2,26.8% (inactive),12.9%
Cc1nc(Oc2ccc3c(c2)OCO3)c2cc(-c3ccccc3)sc2n1,6.33% (inactive),0.3%
Cc1ccc2cccc(OCc3nnc(-c4ccccc4)o3)c2n1,14.5% (inactive),-1.8%
COC(=O)c1ccc2ccn(CC(N)=O)c2c1,8.78% (inactive),7.37%
COc1cccc(/C=C/C2=NN(c3ccc(Cl)c(Cl)c3)C(c3cccc(OC)c3OC)C2)c1OC (stereo not drawn),26.7% (inactive),13.6%
Cc1ccccc1NC(=O)NC1CCS(=O)(=O)C1 (stereo not drawn),-0.46% (inactive),-4.02%
C=CCOc1cccc(CNc2ccc3[nH]c(=O)[nH]c3c2)c1,33.7% (inactive),18.3%
Cc1ccc2nc(-c3cccnc3)cc(C(=O)Nc3ccc4c(C)cc(=O)oc4c3)c2c1,-7.04% (inactive),9.26%
O=C(O)Cc1ccc(NC(=O)c2cccnc2C(=O)O)cc1,-4.82% (inactive),-2.46%
Cc1ccc(NC(=O)c2ccccc2NC(=O)Cc2ccc(Cl)cc2)cc1C,11.1% (inactive),19.3%
O=C1C(c2ccccn2)=C(O)c2ccccc21,14.8% (inactive),4.31%
